Test [1] deals with Human papillomavirus type 1a protein E7 (residues 44-93). Nature of the test: small molecules binding HPV E7 44-93 – biochemical, small-molecule microarray, residues 44-93, 635 nm fluorescence, primary screen (AID 1108).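 Also: E7 fragment applied at 1 µg/mL in TBST for 1 h at 4 C; score combines spot fluorescence with its signal to noise ratio.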 As to conditions: fluorescence 635 nm, higher = more signal.
Test [2] in a line: hepatitis C replication reporter changes, two-sided – Huh7 cells, luciferase reporter, HCV replication inhibitor project, primary screen (AID 1109).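 Also: huh7 hepatoma cells harbouring a luciferase neomycin HCV replicon reporter; luciferase luminescence as measure of HCV replicon replication; test concentration not given here.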 As to conditions: Huh7 HCV replicon luciferase reporter, 48 h; higher = more signal.
The target in test [3] is Left-right determination factor 2 (Homo sapiens) (UniProt O00292). The test is described as follows: small molecules binding LEFTY2 protein – biochemical, small-molecule microarray, 635 nm fluorescence scan, primary screen (AID 1110). As to conditions: higher = more signal.
Sequence of Left-right determination factor 2 (Homo sapiens) (O00292 whole entry, looked up): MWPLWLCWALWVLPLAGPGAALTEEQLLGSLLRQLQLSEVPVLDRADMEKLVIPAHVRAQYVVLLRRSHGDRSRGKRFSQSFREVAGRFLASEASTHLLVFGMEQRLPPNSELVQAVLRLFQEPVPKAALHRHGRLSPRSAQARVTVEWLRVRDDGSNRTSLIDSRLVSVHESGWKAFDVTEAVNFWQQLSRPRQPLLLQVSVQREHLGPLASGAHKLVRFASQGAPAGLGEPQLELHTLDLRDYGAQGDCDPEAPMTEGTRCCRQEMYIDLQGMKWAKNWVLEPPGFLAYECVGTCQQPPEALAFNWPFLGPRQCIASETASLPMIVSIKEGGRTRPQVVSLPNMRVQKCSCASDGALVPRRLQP
For test [4], the target named is Calmodulin-1 (Homo sapiens) (UniProt P0DP23). The test is described as follows: small molecules binding calmodulin-1 with EGTA – biochemical, small-molecule microarray, Cy5-labelled CALM1, profiling panel (AID 1111).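 Also: labelled calmodulin applied in Tris saline Tween buffer holding calcium plus EGTA and DTT.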 Conditions: Cy5-CALM1 binding fluorescence, higher = more signal.
For test [5] the target is unchanged. Nature of the test: small molecules binding Ca-loaded calmodulin-1 – biochemical, small-molecule microarray, Cy5-labelled CALM1, plus calcium, artefact control for SMM control-protein annotation, profiling panel (AID 1112).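 Also: score merges spot fluorescence with signal to noise from triplicate slides.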 Conditions: Cy5-CALM1 binding fluorescence, higher = more signal.
A short description of test [6]: probe aWnt5a binding to arrayed compounds – biochemical, biotinylated probe, 635/667 nm fluorescence, primary screen (AID 1113).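 Also: score merges 667 nm fluorescence intensity with signal-to-noise per printed feature.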 As to conditions: small-molecule microarray, higher = more signal.
Test [7] is described as follows: probe aShh binding to arrayed compounds – biochemical, biotinylated probe, 635/667 nm fluorescence, primary screen (AID 1114).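 Also: probe is biotin-labelled aShh protein from a stem cell growth factor screen; measures binding of labelled protein to compounds printed on the slide; score merges feature fluorescence at 667 nm with signal-to-noise.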 As to conditions: small-molecule microarray, higher = more signal.
Test [8] is described as follows: probe aNog binding to arrayed compounds – biochemical, biotinylated probe, 635/667 nm fluorescence, primary screen (AID 1115).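 Also: probe is biotinylated aNog protein used at 0.15 µg/mL for 1 h at 4 C; z-score combines 667 nm fluorescence of each spot with its signal to noise.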 As to conditions: small-molecule microarray, higher = more signal.
For test [9], the target named is Torsin-1A-interacting protein 1 (Homo sapiens) (UniProt Q5JTV8). The test is described as follows: compound microarray binding of lysate hLAP1 – cell lysate, small-molecule microarray, COS7 lysate, 635/667 nm fluorescence, primary screen (AID 1116). As to conditions: 635 nm fluorescence, higher = more signal.
Sequence of Torsin-1A-interacting protein 1 (Homo sapiens) (Q5JTV8 whole entry, looked up): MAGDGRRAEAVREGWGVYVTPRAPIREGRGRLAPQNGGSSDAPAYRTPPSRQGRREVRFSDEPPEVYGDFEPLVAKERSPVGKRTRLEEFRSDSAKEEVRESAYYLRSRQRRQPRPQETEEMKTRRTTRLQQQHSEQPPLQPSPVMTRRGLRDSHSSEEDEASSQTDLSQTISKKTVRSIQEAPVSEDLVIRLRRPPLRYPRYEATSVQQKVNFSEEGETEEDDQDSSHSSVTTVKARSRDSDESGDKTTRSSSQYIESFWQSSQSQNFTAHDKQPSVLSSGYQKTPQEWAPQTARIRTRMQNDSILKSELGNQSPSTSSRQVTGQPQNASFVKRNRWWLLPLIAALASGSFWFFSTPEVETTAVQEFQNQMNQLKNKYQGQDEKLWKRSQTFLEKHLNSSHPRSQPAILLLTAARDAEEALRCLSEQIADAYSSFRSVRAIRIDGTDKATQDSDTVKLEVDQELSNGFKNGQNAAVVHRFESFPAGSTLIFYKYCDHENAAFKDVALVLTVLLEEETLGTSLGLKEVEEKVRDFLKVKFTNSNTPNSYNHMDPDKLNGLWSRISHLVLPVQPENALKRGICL
Test [10] deals with Alpha-bungarotoxin (Bungarus multicinctus) (UniProt P60615). The test is described as follows: compounds binding labelled alpha-BTX control protein – biochemical, small-molecule microarray, Alexa647 label, 635/667 nm fluorescence, artefact control for SMM control protein annotation, profiling panel (AID 1117). As to conditions: alpha-BTX-A647 binding fluorescence, higher = more signal.
Sequence of Alpha-bungarotoxin (Bungarus multicinctus) (P60615 whole entry, looked up): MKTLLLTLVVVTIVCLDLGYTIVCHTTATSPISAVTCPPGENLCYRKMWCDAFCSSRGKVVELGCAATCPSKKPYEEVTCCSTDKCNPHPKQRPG

As to `CCCCCCc1nc(Cc2cc(OC)c(OC)c(OC)c2)c(C)c2c1[Si](C(C)C)(C(C)C)OC2`, the composite z-score in test [1] is 0.495; in [3] it was 0.0746; in test [4] it was -0.0235; in test [5], -0.128; in test [6], -0.0721; in test [7], 0.14. In addition, the figures for the composite z-score in test [8], in test [9] and in test [10] were -0.0587, 0.18 and -0.101, respectively. Moreover, in [2], the z-score was -0.715.

Regarding `C[N+](C)(C)CCCC[C@@H]1NC(=O)[C@H]2C[C@@H](C(=O)O)[C@@H](c3ccc(O)cc3)N2C1=O`, the composite z-score is 0.315 in [1]; 0.436 in test [3]; -0.171 in test [4]; 0.11 in test [5]; -0.147 in test [6]; -0.375 in [7]. The composite z-score in test [8] was -0.14; in test [9] it was 1.74; in [10], 0.343. In test [2], this compound displayed a z-score of 3.08.

`O=C1O[C@H](c2ccccc2)[C@H](c2ccccc2)N2[C@H]1[C@@H](C(=O)N1CCN(c3ncccn3)CC1)[C@]1(C(=O)Nc3ccc(C#CC4(O)CCCCCC4)cc31)[C@H]2c1ccc(O)cc1`: the composite z-score in test [1] was 1.07; in test [3], 0.15; in test [4], 1.14; in test [5], 0.792; in [6] it was -0.0037; in test [7], 0.106. Besides, the composite z-score in [8] is -0.0496; in test [9], 0.679; in test [10], 2.18. Besides, in test [2], the z-score is -0.317.

Regarding `C=CC[C@H](OC(=O)Nc1ccc(SC)cc1)c1ccc(O)c(F)c1`, the composite z-score in test [1] was -0.419; in test [3], -0.722; in [4], -0.652; in test [5] it was -0.328; in test [6] it was -0.147; in test [7], -0.0709. Also, the composite z-score was -0.267 in test [8], 1.82 in [9] and -0.165 in test [10]. In test [2], this compound yielded a z-score of 0.599.

Turning to `O=C1C2C=CC(C(O)C3CC=CCC3)N(Nc3ccc([N+](=O)[O-])cc3)C2C(=O)N1c1ccccc1` (stereo not given), the composite z-score in test [1] was 0.34; in test [3], 0.485; in test [4] it was 1.76; in test [5] it was -0.0685; in test [6], 0.22; in test [7] it was 0.262. Besides, the composite z-score was 1.39 in test [8], 1.75 in test [9] and 1.87 in [10]. In test [2], this compound had a z-score of 0.276.

Turning to `CCCCN1CC=CC23O[C@@H]4/C=C\CCCOC(=O)C4[C@H]2C(=O)N(CCCCCCO)[C@@H]3C1=O` (stereo not given in full), the composite z-score in [1] is 0.528; in test [3] it was -1.53; in test [4] it was -1.12; in test [5] it was -0.439; in test [6], -0.152; in test [7], 0.0639. In addition, the figures for the composite z-score in test [8], in test [9] and in test [10] were -0.346, 3.21 and -1.09, respectively. Further, the z-score in test [2] stood at 0.284.

On to `C=CC[C@@]1(C(=O)NCCCOC)N=C(c2ccc(OCCCO)cc2)O[C@@H]1c1ccccc1CN=[N+]=[N-]`, for which the composite z-score in test [1] was 1.42; in test [3] it was 0.266; in test [4], 1.66; in test [5] it was 0.414; in test [6], 0.0391; in [7], -0.13. In addition, the composite z-score in test [8] worked out at 0.396; in test [9], 0.957; in test [10] it was 1.19. For the same compound, in test [2], the z-score is -2.12.

For the compound `O=C1c2ccccc2[C@](Cc2ccccc2I)(C(=O)NCCN2CCOCC2)[C@H](c2ccc(CO)cc2)N1Cc1ccccc1C(F)(F)F`, the composite z-score is 1.4 in [1]; -0.325 in test [3]; 0.799 in test [4]; 0.492 in test [5]; -0.0721 in test [6]; -0.221 in test [7]. In addition, the composite z-score in [8] was -0.43; in [9], 0.598; in test [10] it was 0.787. Also, in test [2], the z-score was -2.44.

In the case of `COC(=O)C1(CC(C)C)C=C2C(=C(C)C(=O)C2C)CN1` (stereo not given), the composite z-score is -0.412 in test [1]; -0.253 in test [3]; 0.0595 in test [4]; 0.89 in test [5]; 0.432 in test [6]; 1.79 in [7]. Besides, the values for the composite z-score in test [8], in test [9] and in test [10] were 0.825, 0.653 and 0.096, respectively. In addition, the z-score in test [2] was -1.01.

Take `C=CCOC(=O)[C@H]1[C@@H]2C(=O)O[C@@H](c3ccccc3)[C@@H](c3ccccc3)N2[C@@H](c2ccc(OCCOC(=O)[C@H]3C[C@H]4C(=O)NCC(=O)N4[C@H]3c3ccc(O)cc3)cc2)[C@]12C(=O)Nc1ccccc12`: the composite z-score was 1.44 in [1]; 0.506 in test [3]; 1.18 in test [4]; -0.237 in [5]; -0.0758 in test [6]; -0.16 in test [7]. Besides, the figures for the composite z-score in [8], in test [9] and in [10] were -0.217, 1.05 and 1.77, respectively. Also, in test [2], the z-score was -2.07.

Consider `CC(C)C[C@H]1NC(=O)CNC(=O)[C@@]23C(=O)N[C@@H](Cc4ccccc4)C2[C@H](C)[C@@]2(C)O[C@H]2C3/C=C/C/C=C\CNC1=O` (stereo not given in full), for which the composite z-score was 0.0774 in [1]; 0.715 in test [3]; -0.322 in test [4]; -0.833 in test [5]; -0.169 in test [6]; -0.221 in [7]. Besides, the composite z-score in [8] was -0.0315; in test [9], -0.0248; in test [10], -0.188. The compound further showed a z-score in test [2] of 0.238.

On to `C=CCNC(=O)[C@H]1[C@@H]2C(=O)O[C@@H](c3ccccc3)[C@@H](c3ccccc3)N2[C@@H](c2ccc(OCCO)cc2)[C@]12C(=O)Nc1ccc(C#Cc3ccc(OC)cc3)cc12`, for which the composite z-score in [1] came out at 1.02; in [3] it was 0.699; in [4], 0.573; in test [5], 0.787; in test [6], 0.104; in [7], 0.465. The values for the composite z-score in test [8], in test [9] and in test [10] were -0.403, 1.1 and 1.71, respectively. The z-score in [2] is -2.18.
